Screens as filed in PubChem BioAssay.
Most compounds without a hit are left out; they make up all but 1.6% or so of the library.
KCNQ2 pot: potentiators of rat KCNQ2 potassium channel | Potassium voltage-gated channel subfamily KQT member 2 (Rattus norvegicus), O88943 | CHO-K1 KCNQ2, FluxOR thallium flux fluorescence; active compounds read high | B-score at 10 µM | 310,000 compounds, 0.54% hits;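 active = fluorescence ratio B-score at least 3 SD of library B-scores, with initial fluorescence B-score within 3 of them, cut at about 5.3 in these data; same plate scores as AID 2156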;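 also: B-score of peak minus minimum over baseline fluorescence ratio after K+ and Tl+ stimulus; positive B-score means potentiation of KCNQ2 with more thallium influx and brighter signal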
Target sequence (O88943 whole entry, looked up): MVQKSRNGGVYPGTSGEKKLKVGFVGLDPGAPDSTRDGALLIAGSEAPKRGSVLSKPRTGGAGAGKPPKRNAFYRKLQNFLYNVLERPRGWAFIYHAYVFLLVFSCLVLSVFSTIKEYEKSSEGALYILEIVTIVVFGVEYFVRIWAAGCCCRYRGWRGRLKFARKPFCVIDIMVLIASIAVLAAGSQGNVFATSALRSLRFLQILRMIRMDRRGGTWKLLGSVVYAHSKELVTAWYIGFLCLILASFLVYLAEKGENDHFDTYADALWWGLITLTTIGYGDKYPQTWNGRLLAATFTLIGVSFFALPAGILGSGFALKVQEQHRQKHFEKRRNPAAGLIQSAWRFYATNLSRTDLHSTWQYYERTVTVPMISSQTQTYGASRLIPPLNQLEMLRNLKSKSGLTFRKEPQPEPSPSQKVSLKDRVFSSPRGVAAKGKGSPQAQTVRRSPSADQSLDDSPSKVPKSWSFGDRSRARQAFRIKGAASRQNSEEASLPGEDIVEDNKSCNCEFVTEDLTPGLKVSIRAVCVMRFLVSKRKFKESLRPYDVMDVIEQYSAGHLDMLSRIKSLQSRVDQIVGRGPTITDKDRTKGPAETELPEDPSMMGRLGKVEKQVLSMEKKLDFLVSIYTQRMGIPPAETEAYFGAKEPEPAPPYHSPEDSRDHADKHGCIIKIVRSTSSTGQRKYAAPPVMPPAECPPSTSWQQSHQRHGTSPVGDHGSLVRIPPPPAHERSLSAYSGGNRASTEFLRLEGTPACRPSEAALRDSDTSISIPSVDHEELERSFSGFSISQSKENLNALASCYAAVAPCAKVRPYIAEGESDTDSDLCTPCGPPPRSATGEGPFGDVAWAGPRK
KCNQ2 block: rat KCNQ2 potassium channel inhibitors, primary screen, cell-based, CHO-K1, FluxOR thallium flux, B-score; Potassium voltage-gated channel subfamily KQT member 2 (Rattus norvegicus), O88943; 20 min; active compounds read low; B-score at 10 µM; 310,000 compounds, 1.1% hits;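 active = fluorescence ratio B-score at most minus 3 library SDs, with starting brightness B-score within 2 library SDs, cut at about -5.5 in these data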
* marks the source's active call; other numbers are inactive results; i = inactive; nt = no result shown.

SMILES	KCNQ2 pot	KCNQ2 block
COc1ccc(NC(=S)NCCCCCC(=O)C[N+](=O)[O-])cc1	nt	i
CC1(C)CC(n2c(NCCO)nc3c(c2=O)C2(CCCC2)Cc2ccccc2-3)CCO1 (stereo not given)	nt	i
CCOC(=O)N1CCN(CCC(=O)c2ccc(Cl)cc2)CC1	-6.7	-6.7*
O=C1NC(=O)/C(=C\c2ccccc2OCc2ccccc2)S1	0.21	i
O=c1cc(CN2CCN(S(=O)(=O)c3ccc4c(c3)OCCO4)CC2)c2ccc(O)cc2o1	-5.6	-5.6*
CCC(C)[C@H](NC(=O)C1(c2ccccc2)CCN(C(=O)OC(C)(C)C)CC1)C(=O)N[C@@H](C(=O)O)c1ccccc1 (stereo not given in full)	1.2	i
CCn1c(=O)c(C(=O)NCCc2ccc(OC)c(OC)c2)c(O)c2ccccc21	nt	i
COc1ccc(N2CCN(C(=O)CSc3ncnc4scc(-c5ccc(C)cc5)c34)CC2)cc1	-5.6	-5.6*
O=C(c1nc2ccc(Cl)cn2c1CNCCc1cnccn1)N1CCCCCCC1	nt	i
Cc1cc(Cl)ccc1OCC(=O)Nc1ccccc1N1CCOCC1	nt	i
CCOC(=O)C(NCCOC)(NC(C)=O)C(F)(F)F (stereo not given)	nt	i
Cc1n[nH]c(=O)c2c(NC(=O)CSc3ccc(Br)cc3)oc(C)c12	2.8	i
O=C(CN1C(=O)NC(Cc2ccccc2)C1=O)Nc1ccccc1OC(F)F (stereo not given)	1.4	i
Cc1cc(C)c(C(=O)COC(=O)[C@H](C)Nc2ccc(C(F)(F)F)cc2[N+](=O)[O-])c(C)c1	-6.2	-6.2*
COc1ccc(C(=O)Nc2ccccc2N2CCN(C(=O)c3ccccc3)CC2)cc1Br	-7.2	-7.2*
CN(Cc1nc(Cc2ccccc2F)no1)Cc1cccc2ncccc12	nt	i
CCOCCCn1c(C)nc2c(c1=O)c1nc3ccccc3nc1n2-c1ccc2c(c1)OCCO2	nt	i
Cc1cccc(CSc2nc3sc(C)c(C)c3c(=O)n2Cc2ccco2)c1	0.57	i
Cn1ccnc1C(OC(=O)c1ccccc1)C(F)(F)F (stereo not given)	0.01	i
CC12CCC(=O)N1C(C(=O)Nc1cc(C(F)(F)F)ccc1N1CCCCC1)CS2 (stereo not given)	-6	-6*
Cc1ccc(NC2CCCN(C(=O)c3ccoc3C)C2)cc1C (stereo not given)	nt	i
Cn1c2ccccc2c2cc(/C=N/NC(=O)c3cc(O)ccc3O)ccc21	-7.2	-7.2*
O=C(CSc1nc2ccccc2s1)N1c2ccccc2Sc2ccc(Cl)cc21	nt	i
CCCN(CCC)CC(O)Cn1cc(/C=C/C(=O)c2ccccc2)c2ccccc21 (stereo not given)	-6.3	-6.3*
CCN1CCN(C(=O)CSCc2nc(-c3ccc(OC)c(OC)c3)oc2C)CC1	nt	i
SMILES	KCNQ2 pot	KCNQ2 block
O=C(NC(=S)Nc1ccccc1Cl)c1cncc(Br)c1	0.53	i
CCOc1ccc(OCc2ccc(C(=O)N3CCc4ccccc4C3)o2)cc1	-6.1	-6.1*
CC(Oc1ccc(Cl)cc1)C(=O)Nc1ccc(S(=O)(=O)N2CCOCC2)cc1 (stereo not given)	nt	i
CN(C)/C=N/c1sc2c(c1C#N)CCCCC2	1.5	i
Cc1ccc(N(Cc2ccccc2)C(=O)c2cccc(S(=O)(=O)N3CC(C)OC(C)C3)c2)cc1 (stereo not given)	0.29	i
CCOC(=O)CC1C(=O)NCCN1c1nc2ccc(C)cn2c(=O)c1/C=C1\SC(=S)N(CC(C)C)C1=O (stereo not given)	nt	i
Cc1ccc(C(=O)COC(=O)c2cc(=O)[nH]c3ccccc23)cc1C	nt	i
CN(C)c1ccc(NC(=O)CN2C(=O)CC(c3ccccc3)=Nc3ccccc32)cc1	1.9	i
COc1ccc(CN2CCC(n3nccc3NC(=O)c3cccc(F)c3)CC2)cc1O	0.34	i
COC(=O)c1cn(C(=O)c2cc(OC)cc(OC)c2)c2ccccc12	-6.3	-6.3*
CC(NC(=O)c1cccs1)c1ccc(Cl)cc1 (stereo not given)	nt	i
COc1ccc(CNCCC(c2ccccc2)c2ccc3c(c2)OCO3)cc1 (stereo not given)	nt	i
COc1ccc(C(C)NC(=S)NC2CCCC2)cc1OC (stereo not given)	0.16	i
CCn1nc(NC(=O)c2ccccn2)c2cc3cc(C)ccc3nc21	1.1	i
Nc1cccc(S(=O)(=O)Nc2ccccc2)c1	0.56	i
N#CC1=C(N)NC(SCC(=O)c2ccc(Br)cc2)=C(C#N)C12CCCCC2	-6.6	-6.6*
O=C(CSCc1ccccc1)NCCc1ccc(F)cc1	0.15	i
N#CC(c1cccc(Cl)c1)c1ccc2c(C(F)(F)F)cc(C(F)(F)F)nc2n1 (stereo not given)	15*	i
Cc1ccc(Cc2c(C)[nH]c(=S)[nH]c2=O)cc1	nt	i
CCOc1cc(NC(=S)Nc2ccccc2OC)c(OCC)cc1NC(=O)c1ccccc1C	-5.7	-5.7*
O=C(NNC(=O)c1ccc2nonc2c1)Nc1ccc(Cl)cc1	0.99	i
CC(=O)Nc1ccccc1OCC(=O)NC(C)c1ccccc1 (stereo not given)	0.9	i
COc1cc(OC)cc(C(=O)Nc2nc(CC(=O)NCc3ccc(F)cc3)cs2)c1	nt	i
Cc1cc(NC(=O)CS(=O)(=O)c2cn(Cc3cccc(F)c3)c3ccccc23)no1	-5.7	-5.7*
O=C(CSc1nnc(COc2ccc(F)cc2)o1)N1CCCCC1	0.66	i
SMILES	KCNQ2 pot	KCNQ2 block
COc1ccc(C(CNC(=O)COc2ccccc2C)N2CCCC2)cc1 (stereo not given)	nt	i
CCc1cc(SC#N)cc(C)c1N	nt	i
Cc1ccc(NS(=O)(=O)c2ccc(-c3cnc(C4CC4)o3)cc2)c(C)c1	-5.7	-5.7*
CC(C)N(C(=O)CSc1nc2ccccc2n1Cc1ccc(F)cc1)C(C)C	-7.9	-7.9*
Clc1cc(Br)ccc1OCCCNCc1ccccc1	nt	i
CSc1nc(Cl)cc(Nc2ccccc2N)n1	-6	-6*
O=C(N1CCN(Cc2ccccc2)CC1)C12CC3CC(CC(C3)C1)C2	-5.6	-5.6*
CC(=O)c1c(C)c(C)c2n1CCn1c(C)ccc1-2	0.13	i
CCC(=O)NC(=S)NNC(=O)c1ccccc1[N+](=O)[O-]	nt	i
Cc1cc(C)n(-c2ccc(C(=O)NCc3ccc4c(c3)OCO4)cc2)n1	0.49	i
Cc1ccccc1C(=O)NNC(=S)NC(=O)c1ccc(Cl)cc1Cl	1.9	i
CN(CC(=O)Nc1c(Cl)cccc1Cl)C(=O)c1ccc2nc[nH]c2c1	nt	i
O=S(=O)(c1ccc(Cl)cc1)N1CCN=C1SCc1cccc(Cl)c1	nt	i
O=C(O)CC1(CC(=O)Nc2ccc(Br)cc2)CCCCC1	-7.6	-7.6*
O=C(CNS(=O)(=O)c1ccccc1)NCC(=O)OCc1ccc(Cl)cc1	nt	i
NS(=O)(=O)c1ccc(CCNC(=O)c2ccc(-c3ccccc3)cc2)cc1	0.19	i
Cc1cc(SC#N)cc(C)c1NC(=O)CCl	6.3*	i
CC(=O)OCCN(CCCn1c(-c2ccncc2)nc2ccccc21)c1nc(CN2CCCCC2)cs1	nt	i
